Experimental data published in PubChem BioAssay.
Calls of active or inactive are those of the source.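 Rule for the calls, unless noted: active = visual image review flags a hit and inhibition of aggregation exceeds 20%; inconclusive = visual hit but inhibition at or below 20%; inactive = no hit on visual image review.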

How the values were obtained:
[1] = inhibitors of TNFa-induced NFkB p65 translocation, primary screen, imaging, HUVEC, MLSMR starter and 10KST1 sets (AID 438;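 active = inhibition above 20% together with a positive visual image hit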;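 note: compound added about 3h40 before a 20 min TNFalpha stimulation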;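 for inhibition: signal is the nuclear over cytoplasmic p65 intensity ratio per well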); conditions: HUVEC TNFa-induced p65 nuclear translocation; cell count: measured here: nuclei count (cytotoxicity indicator), at 2.08 µM; inhibition: at 2 µM, stronger effect = higher value, 0% TNFa-plus-vehicle, 100% no-TNFa wells
[2] = reduction of polyQ htt aggregates in cells – imaging, exon1htt(103Q)mCFP cells, high-content imaging, primary screen (AID 483); conditions: exon1htt(103Q)mCFP cell line, aggregate imaging, at 2 µM; inhibition of aggregation: stronger effect = higher value; nuclei count: measured here: cell count, toxicity;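 note: compound exposure lasted 3 days before fixation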;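 for nuclei count: percent of the per-plate median nuclei count of sample wells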
[3] = endothelial E-selectin expression blockers – imaging, HUVEC, immunofluorescence, MLSMR starter and 10KST1 sets, primary screen (AID 487;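 active = visually confirmed hit in the image check and inhibition above 20%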;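 for inhibition: signal is fraction of cell area covered by stained E-selectin grains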;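 for nuclei count: 100% = median nuclei count of all wells on the same plate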); conditions: HUVEC TNFalpha-induced E-selectin immunofluorescence imaging, at 2 µM; inhibition: stronger effect = higher value; nuclei count: measured here: cell number, toxicity
[4] = target: Voltage-gated potassium channel subunit beta-2 (Rattus norvegicus) (UniProt P62483); test: inhibitors of rat Kvbeta2 reductase activity – biochemical, NADPH fluorescence, primary screen (AID 622;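 active = fluorescence slope higher than the sample average by over 3 SD, cut at about -0.22 in these data, passing the limit was not always enough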;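 note: slope of raw intensity against log time taken from 70 to 1610 s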); conditions: recombinant KvBeta, 4-cyanobenzaldehyde reduction, at 10 µM, stronger effect = higher value
[5] = target: Voltage-gated potassium channel subunit beta-2 (Rattus norvegicus) (UniProt P62483); test: enhancers of rat Kvbeta2 NADPH turnover – biochemical, NADPH fluorescence, primary screen (AID 623;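 active = NADPH fluorescence slope more negative than the mean of all samples by about 3 SD, 99.7% confidence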;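 note: fluorescence intensity change per second fitted from 20 to 320 s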); conditions: Recombinant KvBeta, NADPH fluorescence decrease slope, 10 min; at 10 µM; stronger effect = lower value
[6] = target: Alpha-2C adrenergic receptor (Homo sapiens) (UniProt P18825); test: compounds altering alpha2C-coupled GIRK flux – cell-based, HEK293 alpha2C/GIRK1/2, thallium flux, primary screen (AID 624;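 active = fluorescence slope after compound addition differing from the mean of all screened samples at 99.7% confidence, in either direction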;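 note: slope of fluorescence ratio to pre-addition baseline per second over 15 to 24 s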); conditions: thallium flux BTC fluorescence, at 10 µM, actives lie on both sides
[7] = blockers of RIG-like receptor reporter activation – cell-based, Sendai virus stimulus, luciferase, 10K MLSCN set, TLR/RLR signaling modifier project, primary screen (AID 602276;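 active = inhibition at or above 50% at 10 µM; inactive = inhibition below 50%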;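 note: firefly luciferase from ISG56 promoter only with Renilla not read in this screen; 0% = Sendai virus plus DMSO and 100% = medium plus DMSO without virus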); conditions: HEK293 RL24 IRF3 luciferase reporter, at 10 µM, stronger effect = higher value
[8] = TLR3 IRF3 reporter activation blockers – cell-based, poly I:C stimulus, luciferase, 10K MLSCN set, primary screen (AID 602277;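 active = inhibition of the reporter signal at or above 50%; inactive = inhibition below 50%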); conditions: HEK293-TLR3 RL24 IRF3 luciferase reporter, at 10 µM, stronger effect = higher value

Alpha-2C adrenergic receptor (Homo sapiens), sequence (P18825 whole entry, looked up): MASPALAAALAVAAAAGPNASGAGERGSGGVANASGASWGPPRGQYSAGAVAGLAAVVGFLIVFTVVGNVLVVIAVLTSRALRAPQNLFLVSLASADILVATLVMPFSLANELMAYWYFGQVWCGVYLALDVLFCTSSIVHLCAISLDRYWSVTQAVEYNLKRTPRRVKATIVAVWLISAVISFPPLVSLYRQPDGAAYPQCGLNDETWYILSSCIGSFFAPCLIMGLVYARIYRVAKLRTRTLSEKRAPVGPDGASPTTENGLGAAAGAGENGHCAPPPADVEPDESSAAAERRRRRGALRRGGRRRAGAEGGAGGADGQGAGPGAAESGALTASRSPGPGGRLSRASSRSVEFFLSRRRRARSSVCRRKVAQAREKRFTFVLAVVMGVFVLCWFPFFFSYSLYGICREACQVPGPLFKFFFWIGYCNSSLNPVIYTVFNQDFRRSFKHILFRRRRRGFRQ
Voltage-gated potassium channel subunit beta-2 (Rattus norvegicus), sequence (P62483 whole entry, looked up): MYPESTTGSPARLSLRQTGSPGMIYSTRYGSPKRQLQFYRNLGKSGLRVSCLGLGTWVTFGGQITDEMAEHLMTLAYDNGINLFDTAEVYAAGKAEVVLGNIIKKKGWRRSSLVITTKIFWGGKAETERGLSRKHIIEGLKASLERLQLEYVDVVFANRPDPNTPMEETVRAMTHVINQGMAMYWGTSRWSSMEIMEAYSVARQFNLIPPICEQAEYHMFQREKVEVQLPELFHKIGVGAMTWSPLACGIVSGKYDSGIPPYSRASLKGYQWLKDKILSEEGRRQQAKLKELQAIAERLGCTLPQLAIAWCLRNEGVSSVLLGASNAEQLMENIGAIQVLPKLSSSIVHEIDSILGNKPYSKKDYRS

Row | SMILES | cell count [1] | inhibition [1] | inhibition of aggregation [2] | nuclei count [2] | inhibition [3] | nuclei count [3] | fluorescence slope [4] | NADPH fluorescence slope [5] | slope [6] | inhibition [7] | inhibition [8]
1 | COC(=O)NCC(c1cccnc1)N1CCOCC1 (stereo not drawn) | 605 | -11% (inactive) | 16.6% (inactive) | 97.8% | -24% (inactive) | 105% | -0.589 (inactive) | -3.5e-05 (inactive) | 0.0059 (inactive) | -1.28% (inactive) | 16.1% (inactive)
2 | Cc1c(C#N)c(N)c(C(=O)c2ccccc2)n1Cc1ccccc1 | 375 | 0% (inactive) | 15.4% (inactive) | 100% | -38% (inactive) | 117% | -0.512 (inactive) | -1.4e-05 (inactive) | 0.0107 (inactive) | -20.6% (inactive) | 0.155% (inactive)
3 | CN1CCN(c2nc3c(c(=O)[nH]c(=O)n3C)n2CCSc2nc3ccccc3s2)CC1 | 503 | -0.3% (inactive) | 25.5% (inactive) | 106% | 30.5% (inactive) | 100% | -0.578 (inactive) | -3e-05 (inactive) | 0.00601 (inactive) | 12.4% (inactive) | 33.3% (inactive)
4 | Cc1cc(C(=O)Nc2c(F)cc(F)cc2Br)no1 | 338 | -3.2% (inactive) | 25.8% (inactive) | 94.4% | -143% (inactive) | 103% | -0.58 (inactive) | 1.4e-05 (inactive) | 0.0051 (inactive) | 3.46% (inactive) | -12% (inactive)
5 | COc1ccc(NC(=O)CC2Oc3ccccc3NC2=O)cc1 (stereo not drawn) | 560 | 8.3% (inactive) | -0.3% (inactive) | 92.4% | -48.1% (inactive) | 122% | -0.556 (inactive) | -3.2e-05 (inactive) | 0.00626 (inactive) | 4.81% (inactive) | 31.8% (inactive)
6 | CCOC(=O)c1ccc(NC(=O)CSc2nnc(COc3ccccc3)n2C)cc1 | 393 | 2.5% (inactive) | -6.7% (inactive) | 97.5% | -25.8% (inactive) | 122% | -0.455 (inactive) | -5e-05 (inactive) | 0.00289 (inactive) | -1.67% (inactive) | 29% (inactive)
7 | CCOc1ccccc1N1CCN(C(=O)c2ccncc2)CC1 | 428 | -1.5% (inactive) | 12.2% (inactive) | 90.1% | 11.7% (inactive) | 105% | -0.421 (inactive) | -0.000112 (inactive) | 0.00573 (inactive) | -5.17% (inactive) | 15.5% (inactive)
8 | Cc1ccc(S(=O)(=O)CC2CSc3nnc(C)c(=O)n32)cc1 (stereo not drawn) | 432 | -3.3% (inactive) | 3.8% (inactive) | 91.3% | -36.1% (inactive) | 173% | -0.38 (inactive) | -5.3e-05 (inactive) | 0.00213 (inactive) | 12.3% (inactive) | 31.9% (inactive)
9 | CCN1CCN(C(=O)c2cc3c(=O)n(C)c4ccccc4c3n2C)CC1 | 601 | 20.7% (inactive) | -10.2% (inactive) | 102% | -89.4% (inactive) | 126% | -0.583 (inactive) | -1.9e-05 (inactive) | 0.00682 (inactive) | 2.73% (inactive) | 32.2% (inactive)
10 | CCOc1ccccc1NC(=O)C1CCCN(S(=O)(=O)c2cccc3cccnc23)C1 (stereo not drawn) | 717 | 0% (inactive) | 14.7% (inactive) | 124% | -55.7% (inactive) | 101% | -0.55 (inactive) | -3.3e-05 (inactive) | 0.00547 (inactive) | 19.8% (inactive) | 43.4% (inactive)
11 | CC(C)(C)c1ccc(-c2nnc(SCCC#N)n2C2CCCC2)cc1 | 410 | 5.5% (inactive) | 10.8% (inactive) | 115% | -2.3% (inactive) | 97.3% | -0.483 (inactive) | -3e-05 (inactive) | 0.00637 (inactive) | -5.13% (inactive) | 10.8% (inactive)
12 | Cc1cc(/C=N/n2cnnc2)c(C)n1-c1cccc(Cl)c1 | 567 | 4.7% (inactive) | 31% (inactive) | 32.1% | 40.1% (inactive) | 46% | -0.364 (inactive) | -3.8e-05 (inactive) | 0.00449 (inactive) | 13.2% (inactive) | 21.5% (inactive)
13 | COc1ccccc1-c1nnc(SCC(=O)N2CC(C)CC(C)C2)o1 (stereo not drawn) | 351 | 11.1% (inactive) | -3.7% (inactive) | 112% | 28% (inactive) | 94.8% | -0.411 (inactive) | -5.2e-05 (inactive) | 0.00365 (inactive) | 21.4% (inactive) | 29.2% (inactive)
14 | CC(=O)C1=C(C)OC(N)=C(C#N)C1c1ccncc1 (stereo not drawn) | 322 | 3.7% (inactive) | -14.4% (inactive) | 97.8% | 39.3% (inactive) | 112% | -0.616 (inactive) | -5.3e-05 (inactive) | 0.004 (inactive) | 12.5% (inactive) | 16.8% (inactive)
15 | COCCNC(=O)C(C)N(c1ccc(Oc2ccccc2)cc1)S(C)(=O)=O (stereo not drawn) | 333 | 2.5% (inactive) | -15.1% (inactive) | 98.6% | -21.7% (inactive) | 111% | -0.445 (inactive) | -6.4e-05 (inactive) | 0.00568 (inactive) | 14.7% (inactive) | 23.7% (inactive)
16 | COc1ccc(N2C(=O)C3C4C=CC(C4)C3C2=O)nn1 (stereo not drawn) | 719 | -5.5% (inactive) | -9.5% (inactive) | 100% | -182% (inactive) | 142% | -0.44 (inactive) | -0.000108 (inactive) | 0.00628 (inactive) | 11.4% (inactive) | 23.1% (inactive)
17 | CN(C)S(=O)(=O)c1ccc(C(=O)N2CCCC2c2nc3ccccc3s2)cc1 (stereo not drawn) | 475 | -9.4% (inactive) | 4% (inactive) | 97.5% | -82.5% (inactive) | 102% | -0.524 (inactive) | 1.6e-05 (inactive) | 0.0053 (inactive) | -17.9% (inactive) | -7.19% (inactive)
18 | Cc1ccc2c(c1)NC(=O)C(CC(=O)NCCCN1CCN(c3cc(Cl)ccc3C)CC1)O2 (stereo not drawn) | 640 | 4.1% (inactive) | -19% (inactive) | 82.6% | 8.8% (inactive) | 123% | -0.55 (inactive) | 3.4e-05 (inactive) | 0.00483 (inactive) | -15.5% (inactive) | -8.91% (inactive)
19 | COc1ccc(CNC(=O)c2ccc(CN3CCOCC3)cc2)cc1 | 645 | -7.8% (inactive) | -5.7% (inactive) | 103% | 7.3% (inactive) | 147% | -0.472 (inactive) | -2.6e-05 (inactive) | 0.00567 (inactive) | 7.5% (inactive) | -5.55% (inactive)
20 | CCCC1CCC(C(=O)Nn2cnc3ccccc3c2=O)CC1 (stereo not drawn) | 271 | 3.9% (inactive) | 17.1% (inactive) | 86.9% | 33.8% (inactive) | 77.6% | -0.478 (inactive) | 2.4e-05 (inactive) | 0.00566 (inactive) | 6.74% (inactive) | 21.4% (inactive)
21 | Cc1cc(=O)oc2ccc(OCC(=O)N(Cc3ccc(F)cc3)Cc3ccco3)cc12 | 751 | 2.2% (inactive) | -0.1% (inactive) | 95.6% | -150% (inactive) | 107% | -0.493 (inactive) | 2.4e-05 (inactive) | 0.00494 (inactive) | -10.8% (inactive) | -19% (inactive)
22 | CC(=O)CCc1ccc(OCCCCn2cncn2)cc1 | 513 | 6.8% (inactive) | 15.6% (inactive) | 92.1% | -58.4% (inactive) | 116% | -0.625 (inactive) | -1.7e-05 (inactive) | 0.00807 (inactive) | 1.5% (inactive) | -5.67% (inactive)
23 | O=S(=O)(c1ccc(S(=O)(=O)N(Cc2ccco2)Cc2ccccc2Cl)cc1)N1CCCC1 | 818 | -6.1% (inactive) | -2.8% (inactive) | 108% | -38.1% (inactive) | 126% | -0.587 (inactive) | -3.1e-05 (inactive) | 0.00951 (inactive) | 8.74% (inactive) | 28% (inactive)
24 | Nc1c(N2CCCCC2)c(=O)[nH]c(=O)n1-c1ccccc1 | 751 | 2.4% (inactive) | 3% (inactive) | 106% | -0.1% (inactive) | 109% | -0.456 (inactive) | 4.1e-05 (inactive) | 0.00376 (inactive) | -4.05% (inactive) | -5.22% (inactive)
25 | COc1ccc(-c2nnc(SCC(=O)N3CCOCC3)o2)cc1OC | 603 | 19% (inactive) | -39.9% (inactive) | 86.5% | 38.5% (inactive) | 78.3% | -0.54 (inactive) | 1.3e-05 (inactive) | 0.0068 (inactive) | -13.3% (inactive) | 4.93% (inactive)
26 | O=C(CN1C(=O)CSC1=O)Nc1ccc(N2CCOCC2)cc1 | 700 | -1% (inactive) | 15.2% (inactive) | 110% | -27.8% (inactive) | 113% | -0.544 (inactive) | -2.2e-05 (inactive) | 0.00569 (inactive) | -8.99% (inactive) | -8.78% (inactive)
27 | S=C(NCC1CCCO1)n1nnc2ccccc21 (stereo not drawn) | 718 | -5.9% (inactive) | -2.9% (inactive) | 94.6% | 52% (inactive) | 92.8% | -0.399 (inactive) | 4.6e-05 (inactive) | 0.00794 (inactive) | 12.9% (inactive) | 13.5% (inactive)
28 | Cc1nc2sc(C(c3cccc(F)c3)N3CCC(C)CC3)c(O)n2n1 (stereo not drawn) | 231 | -5.4% (inactive) | -13.1% (inactive) | 109% | 9.7% (inactive) | 108% | -0.524 (inactive) | -7.2e-05 (inactive) | 0.00644 (inactive) | 14.4% (inactive) | 17% (inactive)
